About 83,000 compounds went through this panel and 20% of them were active in at least one assay; those are over-represented in the sample as a whole.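 Compound tested at a single concentration for 48 hours in 96-well plates; a percent growth value below 10 was scored as active.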 Values without a mark were called inactive. The source made the active and inactive calls.
These molecules were tested on SK-MEL-28 melanoma (assay: NCI-60 one-dose screen, 48 h (100 = growth as untreated, 0 = no growth, -100 = all killed)). Conditions: 10 µM unless noted.

SMILES | growth
N#CC1=C(N)Oc2cc(N)ccc2C1c1ccc(F)cc1 (centres undefined) | 84.8%
CCN(CC)CCCNc1ccc(C)c2sc3ccccc3c(=O)c12 | -80% (active)
COc1ccc(/C=C2\Oc3cc(C)c(Cl)cc3C2=O)cc1OC | 114%
Cc1nc2ccc(Cl)cc2n1C | 117%
COc1ccc(/C=N/NC(=O)c2cnn(CC(O)Cc3ccccc3)c2N)cc1OC1CCCC1 (centres undefined) | 107%
COc1ccc(-c2csc3c2-n2cccc2C3=O)cc1O | 61.5%
COc1cc(C(F)(F)F)ccc1-c1cc(-c2ccc(F)cc2)n[nH]1 | 102%
C[C@@H](Oc1cc(-c2cnn(C3CC4(CCNCC4)C3)c2)cnc1N)c1c(F)ccc(Cl)c1Cl | -83.4% (active)
CC(C)NCC(O)COc1ccc(CCOCC2CC2)cc1 (centres undefined) | 118%

Source: PubChem BioAssay (NCI)
